Screens: PubChem, several laboratories
GDH-TPI inh – GDH-TPI coupling enzyme inhibitors, primary screen, artefact control for M. tuberculosis FBA inhibitor project, biochemical, absorbance, full deck; GDH-TPI coupled enzyme counterscreen, NADH absorbance; inhibition, % at 4.8 µM; 360,000 tested, 1.2% active; AID 588335, 2011; in the data active = inhibition above about 30%;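 note: 0% = DMSO wells and 100% = wells lacking the enzyme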
BoNT F protease – BoNT/F light chain protease inhibitors, primary screen, biochemical, flow cytometry, MLPCN library. Multiplex microsphere protease cleavage assay. inhibition, % at 10 µM. 360,000 tested, 0.22% active; in the data active = inhibition above about 35%, passing the limit was not always enough; inconclusive = no clear call, values can overlap the other calls; note: plate controls were buffer without enzyme for full effect and enzyme alone for no effect
FBA Mtb inh – Mtb FBA enzyme inhibitors, primary screen, biochemical, fluorescence, strain H37Rv | inhibition, % at 1 µM | 360,000 tested, 2.3% active | purified M. tuberculosis FBA, fluorescence read-out; in the data active = inhibition above about 27%;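 note: 0% = vehicle and 100% = reference inhibitor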
BoNT A protease – BoNT/A light chain protease inhibitors, primary screen, biochemical, flow cytometry, MLPCN library. 360,000 tested, 0.17% active. Botulinum neurotoxin type A light chain protease (Clostridium botulinum A str. ATCC 3502). inhibition, % at 10 µM. multiplex microsphere protease substrate cleavage; note: plate controls were buffer without enzyme for full effect and enzyme alone for no effect
Anthrax LF inh2 – Bacillus anthracis LF protease inhibitors, primary screen, biochemical, multiplex microsphere, MLPCN library; multiplex microsphere protease cleavage assay; inhibition, % at 10 µM; 360,000 tested, 0.12% active; note: plate controls were buffer without enzyme for full effect and enzyme alone for no effect
Autofluor counter – counter-screen for toxin protease inhibitors: compound fluorescence | compound autofluorescence counterscreen, microsphere flow cytometry; active compounds read high | fluorescence intensity (no concentration beside the values) | 360,000 tested, 3.1% active; in the data active = fluorescence intensity above about 16000; inconclusive = no clear call, values can overlap the other calls
Active calls of the source: *. Only some compounds are listed: those with a hit (about 6.7% of all), similar ones and a draw of the others. Cut-off read from the data, not from the text of the source, unless noted: active = inhibition above about 30%; inconclusive = no clear call, values can overlap the other calls; inactive = below that.

S=c1[nH]c2ccc3ccccc3c2[nH]1 was read as GDH-TPI inh 0.3, BoNT F protease 1.5, FBA Mtb inh -2.3, BoNT A protease 0.4, Anthrax LF inh2 0.1 and Autofluor counter 2543.
O=C(O)c1nn(CCOc2ccccc2F)c(=O)c2ccccc12 was read as GDH-TPI inh -0.7, BoNT F protease 15.0, FBA Mtb inh -2.5, BoNT A protease 2.7, Anthrax LF inh2 2.9 and Autofluor counter 3875.
`COCC(=O)Nc1ccccc1C(=O)Nc1ccc(OC)cc1` gave GDH-TPI inh -6.8, BoNT F protease 2.4, FBA Mtb inh -0.5, BoNT A protease 0.6, Anthrax LF inh2 -1.5 and Autofluor counter 22328*.
For Cc1cc(=O)n2[nH]c(C(=O)O)nc2n1 the results were GDH-TPI inh 4.2, BoNT F protease 2.7, FBA Mtb inh 7.8, BoNT A protease 0.2, Anthrax LF inh2 -2.6 and Autofluor counter 2184.
For CC1(C)C(=O)Nc2ccccc2N1C(=O)CN1C(=O)NC(CCc2ccccc2)C1=O (stereo unspecified) the results were GDH-TPI inh -1.0, BoNT F protease -4.2, FBA Mtb inh -7.1, BoNT A protease 1.0, Anthrax LF inh2 -0.2 and Autofluor counter 2115.
Screening COc1ccc(NC(=O)C(Cc2ccccc2)n2cccc2)c(OC)c1 (stereo unspecified) returned GDH-TPI inh -1.2, BoNT F protease -1.0, FBA Mtb inh 2.0, BoNT A protease 0.1, Anthrax LF inh2 6.8 and Autofluor counter 3962.
`COc1nc(NC(C)(C)C)nc(Oc2ccc(=O)n(-c3ccccc3)n2)n1` gave GDH-TPI inh 14.6, BoNT F protease -0.6, FBA Mtb inh 1.7, BoNT A protease -0.2, Anthrax LF inh2 0.4 and Autofluor counter 21751*.
Screening c1ccc2c(c1)nc1n2C2(N3CCOCC3)CCCC2C1N1CCOCC1 (stereo unspecified) returned GDH-TPI inh 0.0, BoNT F protease -4.0, FBA Mtb inh 2.4, BoNT A protease -0.9, Anthrax LF inh2 -2.0 and Autofluor counter 20620*.
For COC(=O)c1c(NC(=O)c2ccccc2)sc2c1CC(C)(C)OC2 the results were GDH-TPI inh 14.9, BoNT F protease -2.1, FBA Mtb inh 1.4, BoNT A protease inconclusive, Anthrax LF inh2 -12.5 and Autofluor counter 16350*.
`O=C(N/N=C/C(Br)=C/c1ccccc1)c1cccnc1` gave GDH-TPI inh 25.3 and FBA Mtb inh 0.8.
`O=C(Nc1ccc(Cl)cc1C(=O)Nc1ccc(Br)cn1)c1ccco1` gave GDH-TPI inh 4.6, BoNT F protease -5.7, FBA Mtb inh 2.8, BoNT A protease -1.8, Anthrax LF inh2 0.0 and Autofluor counter 20162*.
Screening CCc1cc(=O)[nH]c(SCC(=O)N2CCC(Cc3ccccc3)CC2)n1 returned GDH-TPI inh -3.8, BoNT F protease 0.5, FBA Mtb inh 1.1, BoNT A protease 0.0, Anthrax LF inh2 3.8 and Autofluor counter 6112.
`O=C(CN1CCNCC1)NCCSc1ccc(Cl)cc1` gave GDH-TPI inh 0.6, BoNT F protease -3.4, FBA Mtb inh -1.0, BoNT A protease -0.4, Anthrax LF inh2 -2.2 and Autofluor counter 2726.
`O=C(Nc1nnc(C2CCCO2)s1)c1ccc(Br)cc1` (stereo unspecified) gave GDH-TPI inh 8.1, BoNT F protease 0.1, FBA Mtb inh -1.2, BoNT A protease 0.0, Anthrax LF inh2 -4.0 and Autofluor counter 23157*.
Screening O=[N+]([O-])c1cccc(-c2ccc(/C=N/NC(=S)Nc3ccccc3)o2)c1 returned GDH-TPI inh 34.0*, BoNT F protease -16.4, FBA Mtb inh 1.5, BoNT A protease -0.5, Anthrax LF inh2 -17.2 and Autofluor counter inconclusive.
For Cn1c(=O)c2cc(NC(=S)NCc3ccccc3F)ccc2n1Cc1ccccc1 the results were GDH-TPI inh 10.1, BoNT F protease 5.7, FBA Mtb inh 18.4, BoNT A protease 0.1, Anthrax LF inh2 -0.5 and Autofluor counter 3075.
